PD-1 reverse act: activators reversing PD-1 mediated T-cell inhibition; 29,000 tested, under 10 active; AID 2316; primary human CD4 T cells, PD-L1 beads, CellTiter-Glo 96 h; activation, % (concentration not given with the values); call rule not given here;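 also: 0% = median vehicle wells and 100% = positive control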
NOMO-1 viab: STK33 inhibitor candidate reducing NOMO-1 cell viability | NOMO-1 AML viability, CellTiter-Glo luminescence, 72 h | inhibition, % (concentration not given with the values) | hit rate 7.5% among 37,000; in the data active = inhibition above about 80%
STK33 kin inh: human STK33 kinase inhibition. AID 2322. hit rate 0.44% among 27,000. ADP-Glo luminescence, MBP substrate. inhibition, % at 12.5 µM; in the data active = inhibition above about 20%
Target sequence (Q9BYT3 whole entry, looked up): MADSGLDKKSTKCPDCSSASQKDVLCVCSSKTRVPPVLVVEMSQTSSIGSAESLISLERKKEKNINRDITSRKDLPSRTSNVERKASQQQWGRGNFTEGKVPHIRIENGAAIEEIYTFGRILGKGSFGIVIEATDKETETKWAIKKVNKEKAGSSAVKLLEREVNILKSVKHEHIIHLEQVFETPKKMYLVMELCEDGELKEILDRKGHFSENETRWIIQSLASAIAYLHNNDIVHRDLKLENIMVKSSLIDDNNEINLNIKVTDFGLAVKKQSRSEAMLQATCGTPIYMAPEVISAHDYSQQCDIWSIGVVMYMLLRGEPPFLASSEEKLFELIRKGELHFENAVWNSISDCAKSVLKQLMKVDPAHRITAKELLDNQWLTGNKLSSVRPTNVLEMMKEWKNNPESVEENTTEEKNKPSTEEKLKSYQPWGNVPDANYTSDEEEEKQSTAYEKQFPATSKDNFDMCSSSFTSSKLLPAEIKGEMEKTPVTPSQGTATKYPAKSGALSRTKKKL
An asterisk follows results filed as active; ? = inconclusive; . = no result given. This is one part of a sample in which hits are shown more often than they occur.

SMILES | PD-1 reverse act | NOMO-1 viab | STK33 kin inh
C[C@@H]1CN([C@H](C)CO)C(=O)c2cc(NC(=O)Nc3ccccc3)ccc2O[C@@H]1CN(C)C(=O)Nc1cccc2ccccc12 | -4.9 | 90.4* | .
CCn1c(SCC(=O)Nc2cccc(Br)c2)nnc1-c1ccc(C)cc1 | . | 34.1 | 4.9
c1ccc(-c2cnc3nonc3n2)cc1 | -5.0 | 114.5* | .
O=C(COc1ccc(I)cc1)Nc1ccc(O)cc1C(=O)O | . | -15.9 | 10.3
Cc1ccc(S(=O)(=O)NC(C)C(=O)Nc2c(C)cc(C)cc2C)cc1 (stereo unspecified) | 1.0 | 27.7 | -2.6
C[C@@H]1CCCCO[C@H](CN(C)S(=O)(=O)c2ccccc2)[C@@H](C)CN([C@H](C)CO)C(=O)c2cc(NC(=O)c3ccccc3)ccc2O1 | -1.6 | 3.6 | -0.9
C[C@H](CO)N1C[C@H](C)[C@H](CN(C)S(=O)(=O)c2ccc(Cl)cc2)Oc2c(NC(=O)c3nc4ccccc4s3)cccc2C1=O | -0.7 | 92.7* | .
C[C@H](CO)N1C[C@H](C)[C@H](CN(C)Cc2ccc(C(=O)Nc3ccccc3N)cc2)Oc2ccc(NS(=O)(=O)c3cccs3)cc2C1=O | -2.1 | 109.2* | .
C[C@H](CO)N1C[C@H](C)[C@H](CN(C)Cc2ccc(Oc3ccccc3)cc2)Oc2ccc(NC(=O)Cc3cn(C)c4ccccc34)cc2C1=O | -3.4 | 60.2 | .
C[C@@H]1CCCCO[C@@H](CN(C)S(=O)(=O)c2ccc(Cl)cc2)[C@@H](C)CN([C@H](C)CO)C(=O)c2cc(NS(=O)(=O)c3ccc(Cl)cc3)ccc2O1 | . | 90.7* | 0.0
O=c1c(Cc2ccc(Br)cc2)csc2ccccc12 | 0.3 | 11.7 | .
O=C(COc1cc(Cl)c(Cl)cc1Cl)Nc1ccccc1C(=O)N1CCCCC1 | 0.1 | 15.0 | ?
COc1ccc(S(=O)(=O)N(C)C[C@@H]2OCCCC[C@@H](C)Oc3ccc(NS(=O)(=O)c4ccc(Cl)cc4)cc3C(=O)N([C@H](C)CO)C[C@@H]2C)cc1 | . | 93.9* | -7.6
CCOC(=O)C1CCCN(Cc2ccccc2)C1 (stereo unspecified) | 0.3 | 6.3 | .
C[C@H](CO)N1C[C@H](C)[C@@H](CN(C)C(=O)Nc2ccc(C(F)(F)F)cc2)Oc2ccc(NC(=O)Nc3ccc4c(c3)OCO4)cc2C1=O | -0.6 | 20.4 | 2.5
Nc1ncnc2c1c(I)cn2C1OC(CO)C(O)C1O (stereo unspecified) | . | 114.5* | 53.3*
Cc1csc2sc(-c3ccnc(SCc4ccccc4)n3)c(C)c12 | 1.0 | -2.5 | 1.5
O=C(Nc1cccc([N+](=O)[O-])c1)C1CCCN(S(=O)(=O)c2ccc(F)cc2)C1 (stereo unspecified) | -0.6 | 13.2 | -2.4
Cc1cccc(C)c1NC(=O)CSc1nnnn1-c1c(C)cccc1C | 1.9 | 34.1 | -2.2
Cc1ccc(S(=O)(=O)Nc2ccc3c(c2)CC(=O)N([C@@H](C)CO)C[C@@H](C)[C@@H](CN(C)CC2CCCCC2)O3)cc1 | -1.3 | 97.1* | 2.2
C[C@@H]1CN([C@H](C)CO)C(=O)Cc2cc(NC(=O)Cc3ccccc3)ccc2O[C@@H]1CN(C)Cc1ccc(C(F)(F)F)cc1 | -1.0 | 62.3 | 1.1
C[C@H]1CN([C@@H](C)CO)C(=O)Cc2cc(NS(=O)(=O)c3ccc(Cl)cc3)ccc2O[C@H]1CN(C)Cc1ccc(Oc2ccccc2)cc1 | . | 77.7 | -4.8
O=C(CSc1nnc(-c2ccncc2)n1-c1ccc(F)cc1)c1ccccc1 | -1.4 | 15.4 | 3.1
CCC(=O)Nc1ccc(OCc2nc3ccccc3s2)cc1 | . | -6.9 | -1.1
C[C@@H]1CN([C@H](C)CO)C(=O)c2cccc(NS(=O)(=O)c3ccccc3)c2O[C@H]1CN(C)Cc1ccc(C(=O)Nc2ccccc2N)cc1 | 0.6 | 58.2 | .
SMILES | PD-1 reverse act | NOMO-1 viab | STK33 kin inh
C[C@@H]1CN([C@H](C)CO)C(=O)c2cccc(NC(=O)CCCCCC(=O)Nc3ccccc3N)c2O[C@@H]1CN(C)C | 1.1 | 28.8 | .
CN(C)CCCNc1c([N+](=O)[O-])c(=O)n(C)c2ccccc12 | 0.8 | 22.7 | 0.1
CCC(C)NC(=O)Cn1cnc2c1c(=O)n(C)c(=O)n2C (stereo unspecified) | 1.0 | 9.9 | .
C[C@H](CO)N1C[C@H](C)[C@H](CN(C)Cc2ccc(C(=O)Nc3ccccc3N)cc2)Oc2c(NS(=O)(=O)c3cccs3)cccc2C1=O | 0.7 | 87.8* | .
C=CCn1c2ccccc2n2nc(CCC(=O)O)c(=O)nc12 | 3.0 | -4.2 | 3.3
Cc1cc(C)c(OCC(=O)Nc2ncc(I)cc2C)c(Cl)c1 | -1.2 | 4.1 | 2.7
COC(=O)c1ccccc1NC(=O)Cn1nc([N+](=O)[O-])c(Br)c1C | -1.0 | -2.1 | -2.3
C[C@H]1CN([C@@H](C)CO)C(=O)Cc2cc(NC(=O)Nc3ccc(F)cc3)ccc2O[C@H]1CN(C)Cc1ccc(C(=O)Nc2ccccc2N)cc1 | -2.0 | 128.3* | .
C[C@@H]1CN([C@H](C)CO)C(=O)c2cc(NC(=O)Nc3ccc(C(F)(F)F)cc3)ccc2O[C@H]1CN(C)C(=O)Nc1ccc2c(c1)OCO2 | 4.1 | 18.7 | -3.9
O=C(CCN1C(=O)C2C3C=CC(C4CC34)C2C1=O)Oc1cccc2cccnc12 (stereo unspecified) | -14.8 | 121.2* | -4.9
O=C(Cc1ccccc1[N+](=O)[O-])Nc1ccccc1C(=O)NC1CCCCC1 | . | -3.0 | -0.7
COc1ccc2c(c1)OCC(Cc1ccc(OC)c(O)c1)C2=O (stereo unspecified) | . | 109.3* | 0.1
C[C@H]1CN([C@@H](C)CO)C(=O)Cc2cc(NC(=O)Nc3cccc4ccccc34)ccc2O[C@@H]1CN(C)Cc1ccc(C(=O)Nc2ccccc2N)cc1 | -1.3 | 28.6 | .
CC(=O)O[C@@H]1C[C@@H](C)[C@](O)(CCC2=CC(=O)OC2)[C@@]2(C)CCCC(C)(C)C12 (stereo partly specified) | -2.9 | 104.4* | -5.1
C[C@@H]1CN([C@@H](C)CO)C(=O)c2cc(NC(=O)Nc3cccc4ccccc34)ccc2O[C@@H]1CN(C)C(=O)Nc1ccc(C(F)(F)F)cc1 | -2.7 | 51.9 | 0.2
Cc1sc2nc3c4ccccc4c(NCc4ccccn4)nn3c(=O)c2c1C | -10.9 | ? | -1.6
C[C@@H]1CN([C@H](C)CO)C(=O)c2cccc(NC(=O)c3nc4ccccc4s3)c2O[C@@H]1CN(C)S(=O)(=O)c1ccc(Cl)cc1 | -1.5 | 64.8 | .
C[C@H]1CN([C@@H](C)CO)C(=O)c2cc(NC(=O)Nc3ccc(C(F)(F)F)cc3)ccc2O[C@H]1CN(C)S(=O)(=O)c1ccccc1 | -1.1 | 97.4* | -3.0
Cc1noc(C)c1S(=O)(=O)Nc1cccc2c1O[C@H](CN(C)Cc1ccc(C(=O)O)cc1)[C@@H](C)CN([C@H](C)CO)C2=O | 1.0 | -6.1 | .
O=C1O[C@H](c2ccccc2)[C@H](c2ccccc2)N2[C@H]1[C@@H](C(=O)NC[C@H](O)c1ccccc1)[C@]1(C(=O)Nc3ccc(C#CC4=CCCCC4)cc31)[C@H]2c1ccccc1OCCO | . | . | 4.9
C[C@@H]1CN([C@@H](C)CO)C(=O)c2cccc(NS(=O)(=O)c3ccc(Cl)cc3)c2O[C@@H]1CN(C)Cc1ccc(C(=O)O)cc1 | 1.4 | -2.8 | .
CSc1cccc(NC(=O)C(C)NS(=O)(=O)c2ccccc2)c1 (stereo unspecified) | -0.7 | 39.2 | -1.5
OC(CNC1CCCC1)Cn1c2ccccc2c2ccccc21 (stereo unspecified) | -13.3 | 95.9* | 2.2
Cc1ccc(S(=O)(=O)Nc2ccc3c(c2)C(=O)N([C@H](C)CO)C[C@@H](C)[C@@H](CN(C)Cc2ccc(C(=O)Nc4ccccc4N)cc2)O3)cc1 | -1.1 | 110.2* | .
CCOC(=O)CSc1n[nH]c(-c2ccc(Cl)cc2)n1 | -0.5 | 118.6* | -3.9
SMILES | PD-1 reverse act | NOMO-1 viab | STK33 kin inh
CC(Sc1nc2ccccc2c(=O)[nH]1)C(=O)Nc1cccc(Cl)c1 (stereo unspecified) | 2.9 | -7.3 | -1.8
C[C@H](CO)N1C[C@H](C)[C@H](CN(C)Cc2ccc(C(=O)Nc3ccccc3N)cc2)Oc2c(NS(=O)(=O)c3ccccc3)cccc2C1=O | 0.0 | 138.8* | .
Cn1c(SCC(=O)c2ccc([N+](=O)[O-])cc2)nnc1-c1cc2ccccc2cc1O | -7.4 | 47.8 | 2.0
C[C@@H]1CN([C@@H](C)CO)C(=O)Cc2cc(NS(=O)(=O)c3ccccc3)ccc2O[C@@H]1CN(C)Cc1ccc(Cl)c(Cl)c1 | -4.2 | 62.3 | 1.6
COc1ccc(NC(=O)CN(c2ccc(Br)c(C)c2)S(C)(=O)=O)cc1Cl | 1.2 | 4.5 | -2.8
C[C@H]1CN([C@@H](C)CO)C(=O)c2cc(NC(=O)Nc3ccc(F)cc3)ccc2O[C@H]1CN(C)Cc1ccc(Oc2ccccc2)cc1 | -1.5 | 21.9 | 1.4
CCOc1ccc(-n2c(SCC(=O)N3CCOCC3)nnc2-c2ccncc2)cc1 | 1.1 | -17.0 | 1.5

Screening results (PubChem)
